The whole screen tested about 360,000 compounds, of which about 6,200 (1.7%) were called active. The sample as a whole holds a higher share of actives than the screen did. Unmarked numbers belong to inactive results.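 The calls were made as follows: active = inhibition of at least 50% at 20 µM; inactive = the rest.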
Test: inhibition of PEG-3 promoter activity – cell-based, HeLa, luciferase luminescence, primary screen (AID 588405)
Settings: HeLa PEG-Prom luciferase reporter, overnight, at 20 µM, active compounds read high

SMILES	inhibition
CC1(C(=O)NS(=O)(=O)c2ccccc2)CCN1C(=O)Cc1ccc(-c2ccccc2)cc1 (centres undefined)	-4.22%
CN1OC[C@@H]2CN(S(=O)(=O)c3cccc4ccccc34)[C@H](c3ccc(N4CCCCC4)cc3)C[C@@H]21	-9.16%
COc1cccc(-c2cccc(NC(=O)C3CCN(C4CCC4)CC3)c2)c1	9.5%
CC1(C(=O)NS(=O)(=O)Cc2cccc(Cl)c2)CCN1C(=O)Cc1ccccc1 (centres undefined)	8.1%
CC1(C(=O)NS(=O)(=O)c2ccc(Cl)cc2)CCN1C(=O)CC1CCCC1 (centres undefined)	8.85%
CSc1ncnc2c1ncn2CC(=O)C1CCC2C3CCC4=CC(=O)CCC4(C)C3CCC12C (centres undefined)	105% (active)
CC1(C(=O)NS(=O)(=O)c2ccc(C#N)cc2)CCN1C(=O)CC1CCCC1 (centres undefined)	11.7%
CCCNC(=O)C1(C)CCN(C(=O)c2ccc(F)cc2Cl)C1 (centres undefined)	1.51%
CC(C)(C(=O)N1CCC1(C)C(=O)NS(=O)(=O)c1ccc(Br)cc1)c1ccccc1 (centres undefined)	3.42%
Clc1ccc2nc(-c3ccccc3)nc(C(Cl)Cl)c2c1	107% (active)
C#Cc1cc(N2CCN(C(=O)c3ccoc3)CC2)n2nc(-c3cccc(Cl)c3)cc2n1	79.3% (active)
CCOC(=O)C1=CC[C@@H](c2ccncc2)N(S(=O)(=O)c2ccc(C)cc2)C1	27.8%
Cc1nc2ccccc2c2oc(C(=O)NCCCN3CCC(C)CC3)cc12	-9.23%
COC(=O)c1ccc2nc(C3CCCCC3)c(Cc3cccc(F)c3)n2c1	-20.6%
CN(C)C(=O)CCc1ccc2c3c([nH]c2c1)[C@]1(CCC2CCCC2)[C@@H](C(=O)N2CCOCC2)C[C@H](CC(=O)NCc2ccco2)C(=O)N1CC3	0.84%
Cc1ccc(S(=O)(=O)N(C)C)cc1NC(=O)c1ccc(-n2cncn2)c([N+](=O)[O-])c1	6.01%
CSc1ncnc2c1ncn2CCCNCC1CCCCC1	-12.2%
O=C(CSc1nc(=O)n2ccccc2n1)Nc1ccc2c(c1)OCCO2	-14.4%
COc1ccc(C(C)(O)c2nc(-c3cc(F)cc(F)c3)cs2)cc1 (centres undefined)	23.2%
CCOC(=O)c1[nH]c2ccccc2c1N=C(C)N(CC)CC	12.3%
CC(=O)N1CC(C)c2scc(C)[n+]2-c2ccccc21 (centres undefined)	5.89%

SMILES	inhibition
COc1ccc(Nc2nc(-c3cccnc3)nc3ccccc23)cn1	53.5% (active)
Oc1ccc2ccccc2c1N=Nc1nccs1	97.5% (active)
Cc1cccc(-c2cnc(C(O)c3cc(C)cc(C)c3)[nH]2)c1 (centres undefined)	15.8%
CN(C)S(=O)(=O)N1CCN(c2ccc([N+](=O)[O-])cc2)CC1	14.5%
CC(C)(C)S(=O)N1Cc2cc(C(=O)NCCCN3CCOCC3)nc(-c3cccc(-c4cc5ccccc5o4)c3)c2[C@H]1CCO (some centres undefined)	-6.92%
COc1cc(SC#N)ccc1N=Cc1c(C)[nH]n(-c2ccc(C)cc2)c1=O	80.8% (active)
CSC1=NCCN1C(=O)c1ccc(S(=O)(=O)N2CCOCC2)cc1	-13.6%
O=c1c2c3c(sc2n(CCN2CCCC2)c(=O)n1Cc1ccccc1)CCCCC3	-15%
O=C(Nc1ccc(Cl)cc1)c1csc([C@H]2C[C@H](O)[C@@H](CO)O2)n1	-232%
CCOc1cc(N2CCOCC2)c(OCC)cc1NC(=O)COc1cccc2cccnc12	109% (active)
Cc1cccc2sc(N(CCCN(C)C)C(=O)CCS(=O)(=O)c3ccccc3)nc12	100% (active)
Cc1cc(C(=O)CCl)c(C)n1CC1COc2ccccc2O1 (centres undefined)	103% (active)
CC1(C)CCSC(/C=C/c2ccccc2)=N1	106% (active)
NC(Cc1ccc(F)cc1)c1csc(Nc2nncc3ccccc23)n1 (centres undefined)	103% (active)
CSc1n[nH]c(=S)n1N	12.2%
COc1ccccc1OCC(=O)OCn1c(SC)nnc(C)c1=O	14.2%
CC1(Cc2cccc(C#N)c2)C(=O)Nc2ccc(-c3cccc(C(F)(F)F)c3)cc21 (centres undefined)	37%
COc1ccc(OC)c(C(=O)NC(CC(N)=O)c2ccc(N3CCC(N4CCCCC4)CC3)c([N+](=O)[O-])c2)c1 (centres undefined)	0.66%
CCn1cc(CN2CCC(C(=O)Nc3cccc(-c4cccc(Cl)c4)c3)CC2)c(C)n1	105% (active)
COc1ccc(C(=O)/C=C/Nc2ccccn2)cc1	63% (active)
O=C(N/N=C\c1cccnc1)c1cc(-c2ccccc2)nc2c(Cl)cccc12	32.6%

SMILES	inhibition
COc1ccc(CC(=O)Nc2c(C(N)=O)oc3ccccc23)cc1	8.96%
CCCCOc1ccc(N(CC(=O)NC(C)C)C(=O)CCC(=O)Nc2ccccn2)cc1	-4.29%
O=C(Nc1cccc(NC(=O)c2ccccc2[N+](=O)[O-])c1)c1ccccc1Cl	-9.06%
CNC[C@H]1OCc2cnnn2CCCC(=O)N([C@H](C)CO)C[C@@H]1C	-4.6%
CN1CCN(C2Cc3ccc(Cl)cc3Sc3ccc(F)cc32)CC1 (centres undefined)	76% (active)
O=C(N/N=C/c1ccccn1)C12CC3CC(CC(C3)C1)C2	-8.28%
CCCc1nc2c(c(=O)c3ccccc3n2C)c(=O)n1C1CCCCCC1	-44.1%
CCCCC(=O)N(C)c1c(CC)nc2c(OCc3ccc(S(C)(=O)=O)cc3)cccn12	-0.29%
COc1ccc(CNC(=O)C[C@H]2C[C@H](C(=O)N3CCOCC3)[C@@]3(CCC4CCCC4)c4[nH]c5ccc(Cl)cc5c4CCN3C2=O)cc1OC	56.1% (active)
CCc1nc2ccc(C(=O)N(C)CCN(C)C)cn2c1N(CC)CCOC	-8.52%
CCc1nc2ccc(C(=O)NCCNC(C)=O)cn2c1N(CC)Cc1cccc(Br)c1	5.16%
CCCc1cc(=O)[nH]c(SCC(=O)c2c(N)n(CC(C)C)c(=O)n(C)c2=O)n1	54.7% (active)
COc1ccc(C2=NN(C(=O)c3ccccc3C(=O)O)C(c3ccccc3O)C2)cc1 (centres undefined)	-268%
CCc1ccc(C2N3CC4([N+](=O)[O-])CN2CC([N+](=O)[O-])(C3)C4(C)C)cc1 (centres undefined)	27.3%
NC1=C([N+](=O)[O-])C(c2ccccc2)C2=C(CCCC2=O)O1 (centres undefined)	9.24%
CC(=O)Nc1cccc(-c2cc(NC=O)c3ncc(-c4ccc(F)c(Cl)c4)n3c2)c1	40.1%
CCOC(=O)Nc1sc(C(=O)N(C)C)c(C)c1C(=O)OCC	16.3%
Cc1cccc(N=Nc2c(O)[nH]c3ccc(F)cc23)c1	-236%
COc1ccc(-c2[nH]ncc2CN(C)Cc2cccnc2)c(F)c1	9.62%
COc1ccc(C2=NN(C(=O)CCC(=O)O)C(c3cccs3)C2)cc1OC (centres undefined)	9.5%
C=C(C)C(=O)O[C@H]1C/C(C)=C\C(=O)/C=C(\C)[C@H](O)[C@@H]2OC(=O)C(=C)[C@@H]21	94.4% (active)

SMILES	inhibition
CCCc1nc(N2CCN(C)CC2)c2sc(=S)n(-c3ccccc3)c2n1	30.8%
CCOC(=O)c1c(NC(=O)c2ccc(S(=O)(=O)N(C)CC3CCCO3)cc2)sc2c1CC(C)(C)NC2(C)C (centres undefined)	85.8% (active)
C=CCn1c(COc2cccc3cccnc23)nnc1SCC(=O)OC	16.7%
CC(Nc1ccc([N+](=O)[O-])cc1[N+](=O)[O-])c1ccccc1 (centres undefined)	31.3%
CCNC(=S)NNC(=O)c1ccc2ncccc2c1	-28.3%
COc1ccccc1CNC(=O)c1cc(-c2cc(Cl)ccc2C)n[nH]1	32.1%
Cc1ccc(C(=O)NCC(=O)O)s1	13.7%
Cc1ccc2cc(/C=N/Nc3ccc(C(=O)O)cc3)c(Cl)nc2c1	-255%
Nc1nc2cc(Cl)ccc2n1N	-1.93%
O=C(Cc1ccc(NC(=O)C2CCCN(C(=O)CCc3ccccc3)C2)cc1)Nc1ccc(C(=O)N2CCOCC2)cc1 (centres undefined)	-12.9%
O=C(Nc1ccc(N2CCOCC2)cc1)c1cccc2c(-c3ccc(F)c(F)c3)coc12	-8.12%
CC(=O)Nc1cc(-c2cccc(CO)c2)cn2c(-c3cccc(C(F)(F)F)c3)cnc12	19.9%
O=C(Nc1cccc(F)c1)NC1CCCCCCC1	-273%
CCOc1ccc(N2CC(C(=O)N/N=C/c3sccc3C)CC2=O)cc1 (centres undefined)	13.4%
Cc1ccc(C)c(N2CCN(C(=O)CCCCCn3c(=S)[nH]c4ccc(N5CCOCC5)cc4c3=O)CC2)c1	92.5% (active)
CCOc1cc(N2CCOCC2)c(OCC)cc1NC(=O)COC(=O)[C@H](Cc1c[nH]c2ccccc12)NC(C)=O	22.9%
CCN1C(=O)[C@@H]2[C@@H]3CN(S(=O)(=O)c4ccccc4C)[C@@H](c4ccc(Cl)cc4)[C@@H]3C(=O)C[C@@H]2C1=O	-51.1%
CS(=O)(=O)N1CCCCC1c1cc(C(=O)NCc2ccccc2)no1 (centres undefined)	-14.8%
CC(NC(=O)C(C)(C)C)C(c1cccs1)N1CCN(Cc2ccccc2)CC1 (centres undefined)	3.48%
N#CCSc1nc(-c2ccccc2)nc2ccc(F)cc12	16.9%
CNC(=O)C1CC(=O)N(Cc2ccc3c(c2)OCO3)C(=Nc2ccc(F)cc2)S1 (centres undefined)	-64.3%

Reference: PubChem BioAssay AID588405 (Sanford-Burnham Center for Chemical Genomics, 2011)
